The test system of test [1] is PRMT1 (protein arginine N-methyltransferase 1). Nature of the test: small molecules binding arginine methyltransferase PRMT1 – biochemical, small-molecule microarray, 635 nm fluorescence, primary screen (AID 1088).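 Note: binding of Prmt1 protein to compounds spotted on small-molecule microarray slides.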 The conditions noted are these: higher = more signal.
A short description of test [2]: growth effects on S. cerevisiae YJM789 – YJM789 clinical isolate, OD600, 24 h, basal, primary screen (AID 1089).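 Note: growth of clinical yeast isolate S. cerevisiae YJM 789 seeded 1000 cells per well; test concentration not given here.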 The note with it: higher = more signal, called active from +8 up or from −8 down.
Test [3] in a line: S. pombe growth modifiers, basal conditions – strain 972, OD600, 24 h, no modulator, primary screen (AID 1090).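 Note: basal condition with compound alone and no growth modifier present; test concentration not given here.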 The conditions noted are these: S. pombe 972 growth, higher = more signal, called active from +8 up or from −8 down.
Test [4] is described as follows: budding yeast growth modifiers under rapamycin – strain BY4716, OD600, 96 h, primary screen (AID 1091). Note: test concentration not given here. The note with it: S. cerevisiae BY4716 + rapamycin, higher = more signal, called active from +8 up or from −8 down.
For test [5], the target named is Torsin-1A-interacting protein 2 (Homo sapiens) (UniProt Q8NFQ8). Nature of the test: small molecules binding lysate-expressed LULL1 – cell lysate, human LULL1 lysate, 635/667 nm fluorescence, primary screen (AID 1092).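 Note: probe is lysate of COS7 cells overexpressing human LULL1; score merges per-feature 667 nm fluorescence with signal-to-noise.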 The conditions noted are these: small-molecule microarray, hLULL1 lysate binding, 635 nm fluorescence; higher = more signal.
Sequence of Torsin-1A-interacting protein 2 (Homo sapiens) (Q8NFQ8 whole entry, looked up): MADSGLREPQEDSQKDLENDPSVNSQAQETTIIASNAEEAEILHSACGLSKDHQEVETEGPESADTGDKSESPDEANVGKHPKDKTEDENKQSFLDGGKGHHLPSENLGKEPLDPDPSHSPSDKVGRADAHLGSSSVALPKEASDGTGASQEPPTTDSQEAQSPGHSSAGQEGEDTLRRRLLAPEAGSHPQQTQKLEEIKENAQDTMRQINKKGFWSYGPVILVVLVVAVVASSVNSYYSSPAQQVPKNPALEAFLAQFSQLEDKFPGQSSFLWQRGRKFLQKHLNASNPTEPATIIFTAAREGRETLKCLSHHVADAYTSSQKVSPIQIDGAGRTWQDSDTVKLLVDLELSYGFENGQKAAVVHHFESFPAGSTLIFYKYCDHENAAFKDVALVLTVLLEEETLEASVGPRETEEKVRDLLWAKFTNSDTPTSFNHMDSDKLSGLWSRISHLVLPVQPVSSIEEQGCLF
Test [6] in a line: optical density change of DRC41 E. coli – strain DRC41, OD650, 24 h, E. coli filamentation project, primary screen (AID 1093).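 Note: MC1000 strain lacking acrAB efflux and sulA so SOS filamentation is blocked; test concentration not given here.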 The note with it: E. coli DRC41 growth, higher = more signal, called active from +8 up or from −8 down.
Test [7] in a line: probe aLefty2 binding to arrayed compounds – biochemical, biotinylated probe, 635/667 nm fluorescence, primary screen (AID 1094).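 Note: score merges spot fluorescence near 667 nm with spot signal-to-noise ratio.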 The conditions noted are these: small-molecule microarray, higher = more signal.
Test [8] relates to Noggin (protein binding on small-molecule microarray). Nature of the test: small molecules binding Noggin protein – biochemical, 635/667 nm fluorescence, primary screen (AID 1095).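 Note: score merges 667 nm feature fluorescence with signal to noise over triplicate slides.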 The note with it: 635 nm fluorescence, higher = more signal.
Test [9] concerns the target Neurogenic locus notch homolog protein 3 (Homo sapiens) (UniProt Q9UM47). Nature of the test: small molecules binding NOTCH3 protein – biochemical, 635/667 nm fluorescence, primary screen (AID 1096). The note with it: small-molecule microarray, 635 nm fluorescence, higher = more signal.
Test [10] in a line: probe aEGFR binding to arrayed compounds – biochemical, biotinylated probe, 635/667 nm fluorescence, primary screen (AID 1097).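 Note: probe is a biotinylated anti-EGFR antibody binding compounds printed on slides; score combines fluorescence near 667 nm and signal to noise of each spot.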 The note with it: small-molecule microarray, higher = more signal.

Molecules are shown by their SMILES. The source made the active and inactive calls.

Sequence of Neurogenic locus notch homolog protein 3 (Homo sapiens) (Q9UM47 whole entry, looked up): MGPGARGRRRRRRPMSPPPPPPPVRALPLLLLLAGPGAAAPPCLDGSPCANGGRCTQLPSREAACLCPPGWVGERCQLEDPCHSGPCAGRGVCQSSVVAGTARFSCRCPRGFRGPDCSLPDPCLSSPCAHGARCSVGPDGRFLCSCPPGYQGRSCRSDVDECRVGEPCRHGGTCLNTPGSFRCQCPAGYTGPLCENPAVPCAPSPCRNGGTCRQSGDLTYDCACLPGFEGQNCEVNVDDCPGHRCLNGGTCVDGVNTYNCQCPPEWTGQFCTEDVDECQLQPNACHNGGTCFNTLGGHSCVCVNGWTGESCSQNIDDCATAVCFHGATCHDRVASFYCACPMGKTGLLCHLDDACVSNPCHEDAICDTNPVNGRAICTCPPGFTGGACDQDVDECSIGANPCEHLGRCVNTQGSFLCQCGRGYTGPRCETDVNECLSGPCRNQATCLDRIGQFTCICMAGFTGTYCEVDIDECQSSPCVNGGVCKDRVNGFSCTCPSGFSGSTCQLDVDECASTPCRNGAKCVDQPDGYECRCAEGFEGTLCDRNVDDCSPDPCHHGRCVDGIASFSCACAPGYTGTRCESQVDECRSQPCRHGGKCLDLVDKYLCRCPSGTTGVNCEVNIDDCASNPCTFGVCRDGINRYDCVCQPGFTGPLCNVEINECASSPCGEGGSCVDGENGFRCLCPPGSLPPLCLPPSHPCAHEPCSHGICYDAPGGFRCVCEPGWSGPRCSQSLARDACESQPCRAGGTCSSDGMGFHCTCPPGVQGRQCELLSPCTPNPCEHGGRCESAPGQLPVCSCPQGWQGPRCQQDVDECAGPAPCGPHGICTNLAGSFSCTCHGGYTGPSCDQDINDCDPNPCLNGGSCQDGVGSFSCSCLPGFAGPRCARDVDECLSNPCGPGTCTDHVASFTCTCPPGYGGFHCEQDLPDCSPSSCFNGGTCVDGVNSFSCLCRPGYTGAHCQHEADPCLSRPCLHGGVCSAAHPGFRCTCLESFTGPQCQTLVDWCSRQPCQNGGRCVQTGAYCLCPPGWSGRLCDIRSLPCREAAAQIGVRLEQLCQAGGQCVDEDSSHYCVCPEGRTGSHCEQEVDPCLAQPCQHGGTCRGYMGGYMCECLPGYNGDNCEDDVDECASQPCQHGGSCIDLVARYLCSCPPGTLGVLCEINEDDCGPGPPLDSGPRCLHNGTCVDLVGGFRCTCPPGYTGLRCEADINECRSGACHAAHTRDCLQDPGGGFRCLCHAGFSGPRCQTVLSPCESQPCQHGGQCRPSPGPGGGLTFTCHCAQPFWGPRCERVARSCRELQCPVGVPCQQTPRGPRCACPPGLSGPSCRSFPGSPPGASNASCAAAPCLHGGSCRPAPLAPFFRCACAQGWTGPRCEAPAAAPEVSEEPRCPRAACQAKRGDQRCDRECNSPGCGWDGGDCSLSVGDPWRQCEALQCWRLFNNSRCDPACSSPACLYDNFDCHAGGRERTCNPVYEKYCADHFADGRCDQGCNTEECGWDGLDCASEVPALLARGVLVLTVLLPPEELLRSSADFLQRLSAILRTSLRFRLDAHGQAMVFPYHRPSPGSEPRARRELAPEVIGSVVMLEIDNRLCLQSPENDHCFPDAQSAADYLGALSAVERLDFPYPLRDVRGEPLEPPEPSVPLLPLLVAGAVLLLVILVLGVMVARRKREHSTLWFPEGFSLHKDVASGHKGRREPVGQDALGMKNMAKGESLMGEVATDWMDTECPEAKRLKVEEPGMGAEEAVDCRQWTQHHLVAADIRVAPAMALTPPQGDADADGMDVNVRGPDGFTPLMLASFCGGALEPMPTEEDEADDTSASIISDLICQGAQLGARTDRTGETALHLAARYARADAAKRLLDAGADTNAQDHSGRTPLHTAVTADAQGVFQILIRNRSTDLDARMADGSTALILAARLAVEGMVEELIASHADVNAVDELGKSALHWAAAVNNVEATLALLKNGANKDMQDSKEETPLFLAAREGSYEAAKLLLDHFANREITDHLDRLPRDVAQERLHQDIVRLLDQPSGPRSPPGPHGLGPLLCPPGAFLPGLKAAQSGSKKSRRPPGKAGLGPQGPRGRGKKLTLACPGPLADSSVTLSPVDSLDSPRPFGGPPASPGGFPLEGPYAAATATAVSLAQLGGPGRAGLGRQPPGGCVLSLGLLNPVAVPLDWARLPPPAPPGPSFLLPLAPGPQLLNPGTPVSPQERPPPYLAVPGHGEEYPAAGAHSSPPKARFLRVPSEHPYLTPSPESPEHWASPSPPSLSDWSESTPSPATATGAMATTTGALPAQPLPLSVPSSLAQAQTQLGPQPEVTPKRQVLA

`COC(=O)C[C@H]1O[C@]2(C(=O)N(C)c3ccccc32)[C@@H](C)[C@@H]1[Si](C)(C)c1ccc(C)cc1`: the composite z-score in test [1] is 1.12; in test [5] it was 0.797; in test [7], -0.137; in test [8], 1.27; in test [9], 0.989; in [10], -0.0674. The z-score was -0.421 (inactive) in [2], -11.3 (active) in [3], -0.673 (inactive) in [4] and 2.17 (inactive) in [6].

On to `O=C1O[C@@H](c2ccccc2)[C@@H](c2ccccc2)N2[C@@H](c3ccc(O)cc3)[C@]3(C(=O)Nc4ccc(C#CCCO)cc43)[C@@H](C(=O)Nc3nc4ccccc4s3)[C@H]12`, for which the composite z-score in test [1] was 1.55; in test [5] it was 2.81; in test [7], -0.119; in test [8], 1.35; in [9], 0.851; in test [10] it was -0.0036. Further, the z-score was 0.782 (inactive) in test [2], 0.403 (inactive) in test [3], 1.93 (inactive) in test [4] and 0.887 (inactive) in test [6].

Regarding `CC=CC(O)C1C=CC2C(=O)N(c3ccccc3)C(=O)C2N1Nc1ccccc1` (stereo not given), the composite z-score in test [1] was determined as 1.55; in test [5], 3.33; in [7] it was 0.209; in [8] it was 0.0919; in test [9], 1.09; in test [10], 0.113. Moreover, the z-score is 0.0831 (inactive) in [2], -0.32 (inactive) in [3], -0.474 (inactive) in test [4] and 0.143 (inactive) in [6].

Take `C=CC[C@]1(C(=O)N(C)C)N=C(c2ccc(OCCCO)cc2)O[C@H]1c1ccccc1N=[N+]=[N-]`: the composite z-score came to 1.48 in [1]; 3.2 in [5]; 0.285 in [7]; 0.464 in [8]; 1.03 in test [9]; 0.0651 in test [10]. Moreover, the z-score is 0.0061 (inactive) in test [2], -0.102 (inactive) in [3], -0.317 (inactive) in [4] and 0.394 (inactive) in test [6].

On to `[N-]=[N+]=NCc1ccccc1C[C@@]1(C(=O)NCCN2CCOCC2)N=C(c2ccc(OCCCO)cc2)O[C@@H]1c1ccccc1N=[N+]=[N-]`, for which the composite z-score in test [1] is 1.37; in test [5] it was 3.12; in [7] it was 0.09; in test [8] it was 0.622; in [9], 0.842; in [10], -0.0738. Also, the z-score was -1.22 (inactive) in [2], -0.269 (inactive) in test [3], 1.29 (inactive) in [4] and -0.704 (inactive) in test [6].

As to `COC(=O)[C@@]1(Cc2ccc(OC)cc2)[C@H]2c3cc(C(=O)N(C)C)n(Cc4nc5ccccc5[nH]4)c3C[C@H]2CN1C(=O)c1ccccc1`, the composite z-score turned out to be 0.777 in [1]; 3.61 in [5]; 0.3 in [7]; 0.493 in test [8]; 1.02 in [9]; 0.329 in [10]. Also, the z-score is 0.591 (inactive) in test [2], 1.49 (inactive) in test [3], 6.95 (inactive) in test [4] and -0.648 (inactive) in test [6].

With `CN(C)CCCCNC(=O)[C@H]1C[C@H]2C(=O)N3CCC[C@H]3C(=O)N2[C@H]1c1ccc(O)cc1`, the composite z-score in test [1] was 0.765; in test [5], 0.391; in test [7], -0.234; in test [8], -0.439; in test [9], 0.229; in [10], -0.45. The z-score in test [2] is -0.859 (inactive); in test [3], 1.1 (inactive); in test [4], -0.384 (inactive); in [6], 1.27 (inactive).

Turning to `COc1ccc([Si](C)(C)[C@@H]2[C@@H](CCO)O[C@]3(C(=O)N(Cc4cccc(N5C(=O)c6cccc7cccc5c67)c4)c4ccccc43)[C@H]2C)cc1`, the composite z-score in test [1] is 1.22; in test [5], 1.24; in [7], -0.0931; in test [8] it was -0.25; in test [9], 0.267; in test [10], -0.221. In addition, the z-score in test [2] is 2.2 (inactive); in test [3] it was 2.22 (inactive); in [4], 38.9 (active); in [6], 0.399 (inactive).

For the compound `C[N+](C)(C)CCCC[C@@H]1NC(=O)[C@@H]2C[C@H](C(=O)O)[C@H](c3ccc(O)cc3)N2C1=O`, the composite z-score in test [1] is -0.701; in test [5] it was -0.972; in [7], -0.0943; in [8] it was -0.342; in test [9], -0.694; in [10], -0.269. Further, the z-score in [2] was 0.151 (inactive); in test [3] it was 0.229 (inactive); in test [4], -1.27 (inactive); in test [6], 0.0772 (inactive).

`C=CCOC(=O)[C@@H]1[C@H]2C(=O)O[C@H](c3ccccc3)[C@H](c3ccccc3)N2[C@H](c2ccc(OCCOC(=O)[C@H]3C[C@H]4C(=O)N[C@@H](CCCCNC(C)=O)C(=O)N4[C@H]3c3cccc(OCCO)c3)cc2)[C@@]12C(=O)Nc1ccc(I)cc12`: the composite z-score in test [1] is 1.54; in test [5] it was 1.78; in test [7], -0.195; in test [8], 1.68; in test [9], 1.12; in test [10], -0.0882. Moreover, the z-score in test [2] is 1.71 (inactive); in [3], 1.38 (inactive); in [4], 3.9 (inactive); in test [6], 0.136 (inactive).

Consider `C=C(CCCC)C(=O)CC[C@@H](OC(=O)c1cccnc1)c1ccccc1OCCO`, for which the composite z-score is 1.31 in test [1]; 0.178 in test [5]; 0.0166 in test [7]; 0.836 in test [8]; 0.144 in [9]; -0.0565 in test [10]. The z-score in [2] was -0.765 (inactive); in test [3] it was -1.37 (inactive); in test [4] it was -0.24 (inactive); in test [6], 0.22 (inactive).

With `CN(C)CCCN1C(=O)[C@@]2(c3ccc([N+](=O)[O-])cc3)CC(=O)N(CC34CC5CC(CC(C5)C3)C4)[C@@H]2c2ccc(CO)cc21`, the composite z-score was 1.54 in [1]; 3.29 in test [5]; -0.116 in test [7]; -0.378 in [8]; 0.214 in test [9]; -0.12 in test [10]. The z-score in [2] is 0.296 (inactive); in [3], -0.505 (inactive); in [4], -1.06 (inactive); in test [6], 0.304 (inactive).

Turning to `C=C(C(=O)CC[C@H](OC(=O)c1cccnc1)c1cccc(OCCO)c1)C(C)C`, the composite z-score is 1.03 in test [1]; 0.391 in test [5]; -0.017 in test [7]; -0.367 in [8]; -0.424 in [9]; -0.0238 in test [10]. The z-score is 0.865 (inactive) in test [2], 0.167 (inactive) in test [3], 1.1 (inactive) in [4] and 0.483 (inactive) in test [6].

In the case of `NCCCCCCNC(=O)[C@H]1C[C@H]2C(=O)N[C@@H](Cc3ccccc3)C(=O)N2[C@H]1c1ccc(O)cc1`, the composite z-score in [1] is 1.11; in test [5], 2.45; in test [7], -0.0824; in [8], 1.07; in test [9] it was 0.272; in [10] it was -0.0685. Besides, the z-score in [2] is -1.8 (inactive); in [3] it was -0.599 (inactive); in [4], -1.24 (inactive); in test [6] it was 0.933 (inactive).

The values are drawn from PubChem BioAssay.
